PubChem BioAssay (EPA / NIEHS)
Results filed as inconclusive are left out. Calls of active or inactive are those of the source. The calls were made as follows: active = hit-call score of the fitted dose curve at least 0.9, where 1 is the maximum; inconclusive = response in the unintended direction; inactive = score below 0.9.

Molecular target: PGR (gene 5241) (UniProt P06401)
Experiment: TOX21_PR_LUC_Followup_Antagonist: Tox21 HEK293 Progesterone Receptor (PR) Antagonism Luciferase Follow-Up Assay (AID 2283938);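 also: curve fitted upward as signal gain over DMSO baseline despite antagonist label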
Description: TOX21_PR_LUC_Followup is a secondary assay for specificity for the TOX21_PR_BLA_Agonist assay. To differentiate true PR agonists from cytotoxic substances, this follow up assay is multiplexed with a cell viability assay.TOX21_PR_LUC_Followup_Antagonist is one of one assay component(s) measured or calculated from the TOX21_PR_LUC_Followup assay. It is designed to make measurements of luciferase induction, a form of inducible reporter, as detected with bioluminescence signals by CellTiter-Glo Luciferase-coupled ATP quantitation technologyData from the assay component TOX21_PR_LUC_Followup_Antagonist was analyzed into 1 assay endpoint. This assay endpoint, TOX21_PR_LUC_Followup_Antagonist, was analyzed in the positive analysis fitting direction relative to DMSO as the negative control and baseline of activity. Using a type of inducible reporter, gain-of-signal activity can be used to understand changes in the reporter gene as they relate to the gene NR3C3. Furthermore, this assay endpoint can be referred to as a primary readout, because the performed assay has only produced 1 assay endpoint. To generalize the intended target to other relatable targets, this assay endpoint is annotated to the nuclear receptor target family, where the subfamily is steroidal.
Quality Control Precautions: Maintain cells below 85-90% confluence in culture medium. For assay purpose, the cells should be cultured in assay medium with 10% charcoal stripped FBS for 5 days with alternate day medium changed to fresh medium. Especially while in assay culture, the cells should not reach more than 85% confluence as they would become harder to detach if they reach over confluence.Assay Protocol: HEK293-PR-A-luc cells were dispensed at 3,000 cells/5 uL/well of culture medium into white wall/solid-bottom 1536-well plates using a Multidrop Combi (ThermoFisher Scientific, Waltham, MA) dispenser. After the assay plates were incubated at 37C and […] for 5 h, 23 nL of compounds dissolved in DMSO, positive controls or DMSO only was transferred to the assay plate by a Pintool station (Kalypsys, San Diego, CA). The plates were incubated at 37C and […] for 16 h. Then 4 uL of ONE-Glo reagent (Promega, Madison, WI) was added to each plate using a BioRAPTR Flying Reagent Dispenser (FRD) workstation (Beckman Coulter, Indianapolis, IN, USA) and luminescence was quantified on a ViewLux (PerkinElmer, Shelton, CT) plate reader after 30 min incubation at room temperature.

Sequence of PGR (gene 5241) (P06401 whole entry, looked up): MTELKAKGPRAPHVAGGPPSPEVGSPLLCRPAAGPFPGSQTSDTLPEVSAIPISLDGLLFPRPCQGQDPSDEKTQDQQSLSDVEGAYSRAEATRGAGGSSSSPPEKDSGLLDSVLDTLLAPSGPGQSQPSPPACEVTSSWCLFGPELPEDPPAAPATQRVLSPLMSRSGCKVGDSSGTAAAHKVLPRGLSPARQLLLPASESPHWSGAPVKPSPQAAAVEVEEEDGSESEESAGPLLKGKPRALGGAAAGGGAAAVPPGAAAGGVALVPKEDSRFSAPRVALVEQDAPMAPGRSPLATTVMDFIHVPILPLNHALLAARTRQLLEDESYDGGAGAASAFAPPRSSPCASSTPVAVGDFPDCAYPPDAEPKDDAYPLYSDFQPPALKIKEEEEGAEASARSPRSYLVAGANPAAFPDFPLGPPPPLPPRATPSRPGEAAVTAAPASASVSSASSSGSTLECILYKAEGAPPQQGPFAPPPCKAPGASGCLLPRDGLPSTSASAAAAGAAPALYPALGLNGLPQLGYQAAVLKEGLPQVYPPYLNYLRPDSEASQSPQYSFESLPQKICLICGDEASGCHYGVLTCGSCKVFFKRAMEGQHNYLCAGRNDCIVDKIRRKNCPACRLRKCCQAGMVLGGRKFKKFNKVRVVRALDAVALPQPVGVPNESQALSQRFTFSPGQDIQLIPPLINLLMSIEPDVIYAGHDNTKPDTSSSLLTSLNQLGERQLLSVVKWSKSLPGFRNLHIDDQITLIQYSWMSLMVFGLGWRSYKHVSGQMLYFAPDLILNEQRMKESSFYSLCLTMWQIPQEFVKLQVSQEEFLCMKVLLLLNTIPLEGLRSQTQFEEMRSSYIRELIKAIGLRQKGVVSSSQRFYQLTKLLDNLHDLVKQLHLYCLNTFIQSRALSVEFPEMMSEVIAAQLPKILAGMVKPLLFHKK

SMILES	AC50	outcome
C/C=C(/C(=C/C)c1ccc(OC(C)=O)cc1)c1ccc(OC(C)=O)cc1	14.7 µM (active)	–
Clc1ccc2c(c1)Nc1ccccc1S2	28.9 µM (active)	–
C[C@]12CCC(=O)C=C1CC[C@H]1[C@@H]3CC[C@](O)(C(=O)CO)[C@@]3(C)C[C@H](O)[C@@]12F	–	inactive
CC(=O)OCC(=O)[C@@]1(O)[C@H](C)C[C@H]2[C@@H]3CCC4=CC(=O)C=C[C@]4(C)[C@@]3(F)[C@@H](O)C[C@@]21C	–	inactive
C/C=C1\C(=O)C[C@H]2[C@@H]3CCC4=CC(=O)CC[C@]4(C)[C@H]3CC[C@]12C	–	inactive
CCN(CC)CC(=O)OCC(=O)[C@@]1(O)CC[C@H]2[C@@H]3CCC4=CC(=O)CC[C@]4(C)[C@H]3[C@@H](O)C[C@@]21C	–	inactive
CC1(C)OC(=O)Nc2ccc(Br)cc21	–	inactive
CC(=O)O[C@@H]1CC2C3CCc4cc(OC(=O)c5ccccc5)ccc4C3CCC2(C)[C@H]1OC(C)=O (stereo not given in full)	1.05 µM (active)	–
C/C=C1/C(=O)C[C@H]2[C@@H]3CCC4=CC(=O)CC[C@]4(C)[C@H]3CC[C@]12C	–	inactive
COC(=O)C1=C(C)NC(C)=C(C(=O)OC(C)C)C1c1cccc2nonc12 (stereo not given)	18.1 µM (active)	–
CN1CC[C@H](c2c(O)cc(O)c3c(=O)cc(-c4ccccc4Cl)oc23)[C@H](O)C1	0.565 µM (active)	–
CCCOc1ccc2c(c1)CC[C@@H]1[C@@H]2CC[C@]2(C)C(OC)CC[C@@H]12 (stereo not given in full)	–	inactive
CC(C)(C)C(O)/C=C/c1ccc2c(c1)OCO2 (stereo not given)	–	inactive
C[C@@H]1CC(=O)NN=C1c1ccc(NN=C(C#N)C#N)cc1	3.22 µM (active)	–
Cl/C(=C\n1cncn1)c1ccc(Cl)cc1Cl	–	inactive
CN1CCN(C2=Nc3cc(F)ccc3Cc3ccccc32)CC1	–	inactive
CCOC(=O)C1=C(C)NC(C)=C(C(=O)OC)C1c1cccc(Cl)c1Cl (stereo not given)	13.4 µM (active)	–
CC(=O)O[C@H]1CC[C@@]2(C)C(=CC[C@@H]3[C@@H]2CC[C@]2(C)C(C(C)=O)=CC[C@@H]32)C1	9.14 µM (active)	–
CCCC(=O)OCOC(=O)C1=C(C)NC(C)=C(C(=O)OC)C1c1cccc(Cl)c1Cl (stereo not given)	–	inactive
CC(=O)OCC(=O)[C@H]1CC[C@H]2[C@@H]3CCC4=CC(=O)CC[C@]4(C)[C@H]3CC[C@]12C	–	inactive
CCC(=O)Oc1ccc2c(c1)CC[C@@H]1[C@@H]2CC[C@@]2(C)[C@H]1C[C@@H](OC(=O)CC)[C@@H]2OC(=O)CC	–	inactive
CC(=O)OCC(=O)[C@@]1(O)CC[C@H]2[C@@H]3CCC4=CC(=O)CC[C@]4(C)[C@H]3C(=O)C[C@@]21C	–	inactive
CCCC(=O)O[C@]1(C(=O)CO)CC[C@H]2[C@@H]3CCC4=CC(=O)CC[C@]4(C)[C@H]3[C@@H](O)C[C@@]21C	–	inactive
CCC(=O)O[C@]1(C(=O)COC)[C@@H](C)C[C@H]2[C@@H]3CCC4=CC(=O)C=C[C@]4(C)C3(F)[C@@H](O)C[C@@]21C (stereo not given in full)	–	inactive
COC(=O)[C@@H]1CC2=CC(=O)CC[C@]2(C)[C@@]23O[C@@H]2C[C@@]2(C)[C@@H](CC[C@@]24CCC(=O)O4)[C@H]13	–	inactive
